Bioassay records as filed in PubChem BioAssay.
The list is not random: actives were taken first. Their share in the collection is about 3.9%.
SKOV3 invasion – blocks SKOV3ip1 adhesion and invasion in omental model; SKOV3ip1-GFP adhesion/invasion on 3D omental model, fluorescence; hit rate 0.1% among 46,000; Potency, µM (titrated, usually from 45.8 µM), inactives show at the top dose activity change, negative = inhibition, actives largely listed as inhibitors; AID 1963576;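 also: potency is read from the fitted curve at half-maximal effect; plate controls were DMSO wells for no effect and tomatine positive control wells for full effect; nearly all actives have a fitted effect of over 65% in size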
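Primary human omental fibroblast/mesothelial 3D culture pre-formed 48 h. SKOV3ip1-GFP cells added with compounds (0.36-46 umol/L), incubated 2 h RT/16 h 37 C, fixed; GFP cells quantified at 488/509 nm.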
NTMT1 inhibitor – inhibitors of human N-terminal methyltransferase NTMT1 | hit rate 2.5% among 59,000 | AID 1645870 | Potency, µM (top dose mostly 114 µM), without a hit: top-dose activity change, negative = inhibition, usual class: inhibitors | Q9BV86 | NTMT1 MTase-Glo SAH luminescence, purified enzyme;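 also: potency is read from the fitted curve at half-maximal effect; plate controls were DMSO vehicle for no effect and no enzyme for full effect; nearly all actives have a fitted effect of over 65% in size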
FH mod – Identification of activators of human fumarate hydratase by quantitative high-throughput screening; FH coupled MDH/diaphorase resazurin fluorescence, 15 min; AID 1347055, 2019; Fumarate hydratase, mitochondrial (Homo sapiens), P07954; hit rate 0.22% among 54,000; Potency, µM (titrated, usually from 79.9 µM), without a hit: at the highest dose activity change, negative = inhibition, hits mostly inhibitors; also: potency is read from the fitted curve at half-maximal effect; % is scaled to controls: 0 for no effect and ±100 for the full control effect; the screen sought activators but most active calls are inhibition curves; nearly all actives have a fitted effect of over 45% in size
GPR32 ag – GPR32 (DRV1) agonism, beta-arrestin recruitment; activation, % at 76.9 µM; O75388; AID 1346428; CHO-K1 GPR32 beta-arrestin PathHunter luminescence, 90 min; zero percent set by DMSO-only wells; hit rate 2.5% among 48,000;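 active = activation of at least 60% and not above a set upper limit, about 1 call in 100 departs from these limits; inconclusive = activation of 40% to 60%, or above that upper limit; inactive = activation under 40%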; also: 0% is about no effect
Target sequence (O75388 whole entry, looked up): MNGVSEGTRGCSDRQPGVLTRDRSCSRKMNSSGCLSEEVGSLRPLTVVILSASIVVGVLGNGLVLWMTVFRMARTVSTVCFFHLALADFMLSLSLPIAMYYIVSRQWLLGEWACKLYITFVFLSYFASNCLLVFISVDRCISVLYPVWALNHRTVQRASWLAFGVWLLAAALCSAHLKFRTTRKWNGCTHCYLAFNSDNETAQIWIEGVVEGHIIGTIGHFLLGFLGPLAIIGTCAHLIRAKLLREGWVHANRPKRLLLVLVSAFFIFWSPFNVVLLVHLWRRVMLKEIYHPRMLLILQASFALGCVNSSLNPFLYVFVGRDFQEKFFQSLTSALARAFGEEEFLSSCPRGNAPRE
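Cells are plated overnight, treated with compounds in DMSO for 90 minutes at 37 °C, and developed with PathHunter detection reagent for 1 hour before luminescence is read; signal reflects beta-arrestin binding to GPR32 in engineered CHO-K1 cells.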
DYRK1A inh-1 – blocks recombinant human DYRK1A kinase activity; shares compounds with NTMT1 inhibitor; recombinant DYRK1A, Kinase-Glo ATP depletion luminescence; Potency, µM (doses to about 76.9 µM), without a hit: at the top dose activity change, negative = inhibition, usual class: inhibitors; hit rate 80% among 100; AID 2705
CLK4 inh – blocks human CLK4 kinase in radiometric assay | shares compounds with NTMT1 inhibitor | Reaction Biology kinase assay, 10 uM ATP | Potency, µM, hits mostly inhibitors | hit rate 100% among 65; calls by dose curve
DYRK1A inh-2 – inhibitors of human DYRK1A kinase; AID 504424; Reaction Biology kinase assay, 10 uM ATP; shares compounds with NTMT1 inhibitor; hit rate 90% among 65; Potency, µM, actives largely listed as inhibitors;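 active = compounds that showed inhibition of Dyrk1a and received a fitted potency; inactive = compounds that showed no inhibition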
CLK2 RBC – blocks human CLK2 kinase in radiometric assay | AID 504427 | Potency, µM, most hits filed as inhibitors | Reaction Biology kinase assay, 10 uM ATP | shares compounds with NTMT1 inhibitor | hit rate 90% among 65;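 active = compound that inhibits Clk2 kinase in the dose series, with an IC50 potency reported; inactive = no inhibition seen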
CLK3 inh – blocks human CLK3 kinase activity; shares compounds with NTMT1 inhibitor; recombinant CLK3 kinase assay, 10 uM ATP; Potency, µM, most hits filed as inhibitors; hit rate 40% among 65; AID 504428;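 active = compounds that inhibited Clk3 enough in the ten-dose series to give a half-maximal potency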
DYRK1B inh – blocks human DYRK1B kinase activity | shares compounds with NTMT1 inhibitor | Recombinant Dyrk1b kinase assay, 10 uM ATP | Potency, µM, hits mostly inhibitors | hit rate 80% among 65;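 active = compounds whose dose response shows an inhibitor phenotype against the kinase Dyrk1b; inactive = compounds showing no inhibitor phenotype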
CLK1 RBC – CLK1 kinase inhibition; shares compounds with NTMT1 inhibitor; recombinant Clk1 kinase assay, 10 uM ATP; Potency, µM, usual class: inhibitors; hit rate 90% among 65; AID 504430;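 active = compounds that block the splicing kinase Clk1 enough to give a fitted half-inhibition concentration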
Sfp qHTS opt – inhibits purified B. subtilis Sfp PPTase; shares compounds with NTMT1 inhibitor; purified Sfp PPTase enzyme activity, qHTS; Potency, µM (doses to about 114 µM), without a hit: at the highest dose activity change, negative = inhibition, hits mostly inhibitors; hit rate 78% among 230
Bsub HM489 growth – reduces growth of B. subtilis HM489 strain. AID 540353. Potency, µM (doses to about 114 µM), without a hit: at the top dose activity change, negative = inhibition, usual class: inhibitors. hit rate 50% among 220. B. subtilis HM489 (acpS-) growth, BacTiter-Glo, 5 h. shares compounds with NTMT1 inhibitor
Sfp PPTase gel – inhibits B. subtilis Sfp PPTase in gel assay. AID 540355. shares compounds with NTMT1 inhibitor. Potency, µM (doses to about 250 µM), inactives show top-dose activity change, negative = inhibition, hits mostly inhibitors. hit rate 54% among 220. purified Sfp PPTase, gel-based product detection
Sfp inh SAR2 – inhibitors of Bacillus subtilis Sfp PPTase, SAR round 2; shares compounds with NTMT1 inhibitor; purified Sfp enzyme, PPTase activity, qHTS; Potency, µM (series often up to 57.1 µM), for inactives: at the highest dose activity change, negative = inhibition, most hits filed as inhibitors; hit rate 87% among 230
HSD17B4 inh – HSD17B4 (human) inhibition, HPGD counter-screen. shares compounds with NTMT1 inhibitor. purified HSD17B4, estradiol/NAD+, NADH fluorescence. Potency, µM (highest dose often 57.1 µM), without a hit: at the top dose activity change, negative = inhibition, most hits filed as inhibitors. hit rate 10% among 230
ALDH1A1 inh – inhibits human ALDH1A1, off-target for HPGD inhibitors | shares compounds with NTMT1 inhibitor | recombinant ALDH1A1, NADH fluorescence, propionaldehyde/NAD+ | Potency, µM (series often up to 57.1 µM), for the others: at the top dose activity change, negative = inhibition, hits mostly inhibitors | hit rate 93% among 230
NNMT counter – human NNMT inhibition, NTMT1 counter-screen. shares compounds with NTMT1 inhibitor. NNMT MTase-Glo luminescence, SAH detection. Potency, µM (series often up to 57.1 µM), for inactives: at the highest dose activity, negative = inhibition, usual class: inhibitors. hit rate 10% among 120. AID 1645878
Target sequence (P40261 whole entry, looked up): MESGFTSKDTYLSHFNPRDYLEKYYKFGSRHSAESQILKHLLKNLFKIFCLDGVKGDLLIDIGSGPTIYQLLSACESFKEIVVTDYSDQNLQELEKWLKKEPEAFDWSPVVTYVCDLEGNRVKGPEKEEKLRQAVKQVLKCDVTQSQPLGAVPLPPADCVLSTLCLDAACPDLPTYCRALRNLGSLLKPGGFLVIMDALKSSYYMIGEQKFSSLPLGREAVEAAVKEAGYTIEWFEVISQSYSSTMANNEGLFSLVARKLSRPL
* marks the source's active call; other numbers are inactive results; i = inactive; u = inconclusive; x = not tested or not shown; [ ] = another dose, or the depositor's remark. Unless noted, calls follow the shape of the dose curve; as a rule, active = well fitted curve in the direction sought with a large enough effect; inconclusive = small, poorly fitted or top-dose-only effect, or another doubt; inactive = no such curve, though single readings can be large; an effect the other way counts as inactive or inconclusive.

SMILES | SKOV3 invasion | NTMT1 inhibitor | FH mod | GPR32 ag | Sfp qHTS opt | Bsub HM489 growth | Sfp PPTase gel | Sfp inh SAR2 | HSD17B4 inh | ALDH1A1 inh | others
O=C(O)c1ccc(O)c2ncc(N3CCCN(CCc4ccncc4)CC3)cc12 | x | -20% | x | x | x | x | x | x | x | x
CC(C)=CCC[C@](C)(O[C@@H]1O[C@H](CO[C@@H]2O[C@H](CO)[C@@H](O)[C@H](O)[C@H]2O)[C@@H](O)[C@H](O)[C@H]1O)C1CC[C@]2(C)[C@@H]1[C@H](O)CC1[C@@]3(C)CC[C@H](O[C@@H]4O[C@H](CO)[C@@H](O)[C@H](O)[C@H]4O[C@@H]4O[C@H](CO)[C@@H](O)[C@H](O)[C@H]4O)C(C)(C)[C@@H]3CC[C@]12C (some centres not stated) | x | -8%[12.6 µM] | 0%[20.6 µM] | x | x | x | x | x | x | x
Cc1nc(CNc2ncnc3ccc(-c4ccoc4)cc23)cs1 | x | u | x | x | x | x | x | x | x | x | DYRK1A inh-1=3.7µM*
Cc1cc(Cl)ccc1OCC(=O)N1CCC(c2nc3ccccc3s2)CC1 | i | 1% | u | u | x | x | x | x | x | x
CCCCC[C@H](O)C=C[C@H]1[C@H](O)CC(=O)[C@H]1CCCCCCC(=O)O | -1% | -16%[57.5 µM] | 9%[53.3 µM] | x | x | x | x | x | x | x
S=C(Nc1cc(Cl)ccn1)N1CCN(c2ccc3ccccc3n2)CC1 | x | u | x | x | u | 26µM* | u | 7.2µM* | -23% | i
Cc1ccnc(NC(=O)N2CCN(c3cccc(C(F)(F)F)c3)CC2)c1 | x | 2% | x | x | 0% | u | -5% | -24% | -14% | 11µM*
CCC(Sc1ncnc2sc3c(c12)CCCC3)C(=O)OC(C)C (configuration not stated) | -8% | -16% | 6% | -13 | x | x | x | x | x | x
Cc1ccnc(NC(=S)N2CCc3ccccc3C2)c1 | x | u | x | x | 9.4µM* | 33µM* | 3.2µM* | 1µM* | 47% | 3µM*
Cc1ccc(-n2ncc3c(Nc4cccc(C)c4)ncnc32)cc1 | i | 5% | -18% | u | x | x | x | x | x | x
COc1ccc(Cn2c(C(=O)O)c(CNCc3ccc(OC)cc3OC)c3ccc(C)cc32)cc1 | 1% | 0% | -21% | 4 | x | x | x | x | x | x
CCOC(=O)c1ccoc1-c1ccc2ncnc(NCc3ncc[nH]3)c2c1 | x | 10% | x | x | x | x | x | x | x | x | DYRK1A inh-1=u
CCN(Cc1cccs1)c1ncnc2ccc(-c3ccc4c(c3)OCO4)cc12 | x | u | x | x | x | x | x | x | x | x | DYRK1A inh-1=0.16µM*;CLK4 inh=0.014*;DYRK1A inh-2=0.038µM*;CLK2 RBC=0.45µM*;CLK3 inh=6.2µM*;DYRK1B inh=0.23µM*;CLK1 RBC=0.014µM*
CC(=O)c1ccc(N2CCN(C(=S)Nc3cc(C)ccn3)CC2)cc1 | x | u | x | x | 5.9µM* | 17µM* | 5µM* | 1µM* | u | 7.6µM*
Cc1ccnc(NC(=S)N2CCN(c3ccc(Cl)cc3Cl)CC2)c1 | x | u | x | x | 1.9µM* | 8.3µM* | 13µM* | 0.73µM* | -18% | 5.4µM*
CCOc1nc2cccc(C(=O)O)c2n1Cc1ccc(-c2ccccc2-c2noc(=O)[nH]2)cc1 | x | -3%[57.5 µM] | 2% | x | x | x | x | x | x | x
FC(F)(F)c1cccc(N2CCN(C(=S)Nc3cccnc3)CC2)c1 | x | u | x | x | u | u | -57% | 41µM* | -19% | 11µM*
Cc1cc(N2CCC(C)CC2)nc2ccc(NC(=O)CCC(=O)N3CCN(c4cccc(C(F)(F)F)c4)CC3)cc12 | -7% | 0% | 1% | -8 | x | x | x | x | x | x
Cc1cc(C)nc(NC(=S)N2CCN(c3ccsc3)CC2)c1 | x | x | x | x | 5.9µM* | u | -77% | 8.1µM* | u | 22µM*
c1c[nH]c(CNc2ncnc3ccc(-c4ccoc4)cc23)n1 | x | 2% | x | x | x | x | x | x | x | x | DYRK1A inh-1=9.2µM*
CC(C)(F)CC(NC(c1ccc(-c2ccc(S(C)(=O)=O)cc2)cc1)C(F)(F)F)C(=O)NC1(C#N)CC1 (configuration not stated) | x | 6%[57.5 µM] | -8% | x | x | x | x | x | x | x
CC(=O)NCc1cccc(OC[C@@H](O)CNCCc2ccc(NS(=O)(=O)c3ccccc3)cc2)c1 | x | 6%[57.5 µM] | -14% | x | x | x | x | x | x | x
Cc1cc(C)nc(NC(=S)N2CCN(c3ccc4c(c3)OCO4)CC2)c1 | x | 28µM* | x | x | 9.4µM* | 6% | 0.63µM* | 14µM* | u | 4.3µM*
COc1ccc(S(=O)(=O)Nc2cc(-c3csc(C#N)c3)ccc2C)cc1 | x | -1% | x | x | x | x | x | x | x | x
